From the supplement of paper PMC3334620
Over roughly 33,000 sequences, “E-score (-0.5 to 0.5)” has its median near -0.016; the highest 2% begin near 0.31. The sample holds the highest values, similar sequences and a random draw of the others, so the mix is not that of the screen.

Biological target: Cst6 (UniProt P40535)
Assay: PBM E-score (8-mer binding enrichment) (E-score (-0.5 to 0.5)); higher = stronger / more preferred TF binding
Settings: protein concentration: 200 nM; construct: GST-DNA-binding domain
Method: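 Universal 'all 10-mer' protein binding microarrays (Agilent AMADID 015681) probed with GST-tagged S. cerevisiae TFs (full-length or DBD) made by in vitro transcription/translation (PURExpress), about 100-200 nM. Bound TF was detected with fluorescent anti-GST. Each ungapped 8-mer (which stands for itself and its reverse complement) is scored by the PBM enrichment score (E-score), a modified Wilcoxon-Mann-Whitney statistic from -0.5 to +0.5, computed with the Universal PBM Analysis Suite. Scale: above 0.35 generally sequence-specific binding.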

Chain of UniProt P40535 (P40535 whole entry): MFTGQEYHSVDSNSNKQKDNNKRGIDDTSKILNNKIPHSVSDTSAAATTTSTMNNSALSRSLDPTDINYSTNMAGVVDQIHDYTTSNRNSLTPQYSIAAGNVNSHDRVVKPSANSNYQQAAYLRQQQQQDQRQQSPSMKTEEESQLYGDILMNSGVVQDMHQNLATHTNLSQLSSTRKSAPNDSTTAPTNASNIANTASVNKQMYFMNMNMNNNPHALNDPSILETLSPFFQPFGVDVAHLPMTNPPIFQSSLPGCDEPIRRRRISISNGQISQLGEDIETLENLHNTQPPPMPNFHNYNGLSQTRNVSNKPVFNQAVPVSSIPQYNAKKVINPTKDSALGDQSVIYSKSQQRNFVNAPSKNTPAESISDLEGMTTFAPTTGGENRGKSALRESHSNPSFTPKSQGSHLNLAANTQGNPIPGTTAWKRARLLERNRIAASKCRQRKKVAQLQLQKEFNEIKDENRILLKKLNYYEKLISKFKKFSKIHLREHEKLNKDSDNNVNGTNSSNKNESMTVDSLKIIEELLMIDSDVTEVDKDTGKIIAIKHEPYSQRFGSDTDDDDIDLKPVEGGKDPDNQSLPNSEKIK

Row | Sequence | PBM E-score
1 | ACCCATGG | -0.144
2 | ATCCCGAA | 0.00888
3 | GGAGCTGA | -0.207
4 | GATCATGC | -0.137
5 | CTATTAAA | 0.192
6 | TCTCGTAA | 0.305
7 | CGTTGTCC | 0.126
8 | ATGACGCG | 0.463
9 | AGAACGTC | 0.142
10 | GACGTATA | 0.322
11 | AGGGCAGA | -0.248
12 | GTAGTGAC | 0.332
13 | GGAACGCA | -0.112
14 | GCGCGTTA | 0.0245
15 | CAGCTCTC | -0.172
16 | ACTGGGCA | -0.16
17 | ACGCCGCC | 0.124
18 | GTATGTAA | 0.282
19 | AAGGAGGG | -0.0908
20 | TTCATCAA | 0.151
21 | GTGTATGA | 0.186
22 | GTACGTGA | 0.108
23 | CGTCAATC | 0.337
24 | GAACGGCA | 0.352
25 | ATTTGACA | 0.173

Row | Sequence | PBM E-score
26 | ACCTAGGG | -0.159
27 | GGGGCTTA | -0.346
28 | CGTCACAG | 0.424
29 | CCCTGAGA | -0.247
30 | ACTGACGC | 0.243
31 | CCTAAGCA | -0.0807
32 | CCATGGAA | -0.0645
33 | AATTATTG | 0.252
34 | TACCAGAA | 0.0986
35 | AGTGCAGC | -0.108
36 | CCTCACGC | 0.22
37 | AGGGGCCC | -0.101
38 | ACGCGTCA | 0.381
39 | ACGGATAC | 0.115
40 | CATGACGG | 0.38
41 | ATGAGGTA | 0.312
42 | AAACGGCC | 0.084
43 | CAAAATTA | 0.233
44 | ATATCATC | 0.337
45 | ACGGCAGA | 0.064
46 | CGTCATCA | 0.487
47 | CTCCTAGA | -0.09
48 | TCGAACCA | -0.0349
49 | GCACTAAC | -0.119
50 | ATGATGAA | 0.367

Row | Sequence | PBM E-score
51 | AATGATAA | 0.347
52 | AGAGCCCA | -0.263
53 | AGATGACT | 0.0398
54 | CAGGGTGG | -0.23
55 | AGTACGTA | 0.267
56 | GAGTTTCC | -0.137
57 | CTCTTAAA | 0.112
58 | CCAATTGG | -0.0187
59 | ATTTGTGG | 0.0944
60 | GCTATACC | -0.19
61 | GGCATACA | -0.102
62 | CAGTCACC | -0.113
63 | CGTGTGAG | 0.0162
64 | CAAATTAA | 0.224
65 | ACGCTGGC | -0.207
66 | TGAACCAA | 0.184
67 | CGAACGAG | -0.108
68 | GGTGGCGA | -0.11
69 | GATGCACC | -0.163
70 | AAGGAGAG | -0.258
71 | CATCCTAC | -0.0877
72 | GGTGTCTA | 0.0529
73 | AACGCCGT | 0.373
74 | AATAATGT | 0.181
75 | ATGTATGA | 0.336

Row | Sequence | PBM E-score
76 | ATCCCGTG | 0.0123
77 | CCTCCTAG | -0.121
78 | GGACATCA | 0.188
79 | GATCACTA | 0.0963
80 | TGATGACA | 0.368
81 | ATGTCAGA | 0.221
82 | CGATGTCA | 0.319
83 | CGAAAGCA | -0.0132
84 | AAATACAC | 0.141
85 | GCACAGAA | 0.109
86 | GACGCATA | 0.315
87 | GTGCGTGA | 0.136
88 | ATGTCAGC | 0.225
89 | ATGTCATG | 0.425
90 | TCAGCGCA | -0.176
91 | CTGATGTC | 0.287
92 | CCTAATTA | -0.00674
93 | AGTCAAAT | 0.0827
94 | CATATATG | 0.341
95 | ATACCACG | 0.128
96 | GTAATGGA | 0.353
97 | TACGTCTA | 0.188
98 | GTCTTAAC | 0.14
99 | ACGTAAGT | 0.422
100 | AGTTACGC | 0.0936

Row | Sequence | PBM E-score
101 | ACGTCATG | 0.495
102 | TACGTCAA | 0.484
103 | CCAGCTCA | -0.146
104 | AAGCCTTA | -0.0547
105 | GTGCTTAA | 0.0338
106 | CCACGTCC | -0.214
107 | ATAAGCTC | -0.0286
108 | AGCATGCA | -0.103
109 | AAATGACT | 0.0956
110 | CTAACGTA | 0.281
111 | AAGGTTGG | 0.0155
112 | ATGCGGCA | 0.312
113 | ACGACGCA | 0.145
114 | ATCGTCAC | 0.401
115 | CGTTCTTA | 0.0793
116 | GAAGTGGA | -0.16
117 | CAATTACG | 0.346
118 | AAGCCATG | -0.124
119 | CCTCGTCA | 0.308
120 | CAAGGCGG | 0.00218
121 | AGCAGCTC | -0.28
122 | AATGATCC | 0.026
123 | CAACGTTG | 0.31
124 | CGTAATGC | 0.365
125 | CAGCAGTC | -0.258

Row | Sequence | PBM E-score
126 | AAATGGCC | -0.0934
127 | GATATGAC | 0.273
128 | ACTGGTGA | -0.0583
129 | GTCTCTTA | -0.00905
130 | ACTAAGAG | -0.0881
131 | TAATATTA | 0.391
132 | ATAATCAG | 0.106
133 | GAGGTGAA | -0.0049
134 | ACTACCTA | 0.0222
135 | AGGACGCC | -0.147
136 | AAGACGTC | 0.28
137 | AGGTCTAC | -0.216
138 | GATTAAAA | 0.242
139 | AAGAATTG | 0.182
140 | AGGAGCCT | -0.209
141 | AGCCTGAA | -0.0532
142 | AACGTCAG | 0.371
143 | GGTGATTA | 0.206
144 | TCATTACA | 0.368
145 | ATGTAATC | 0.299
146 | CATGCAAA | 0.142
147 | CTCACTCA | 0.0247
148 | AAGCCCGG | -0.209
149 | GCTGGTCC | -0.241
150 | CATTGACC | 0.149

Row | Sequence | PBM E-score
151 | AGCTGACG | 0.359
152 | CCGTAACC | -0.0836
153 | ATCATCTA | 0.151
154 | CGGCGTCC | 0.113
155 | CACCGTCA | 0.314
156 | GATGACAC | 0.286
157 | CGACGGCA | -0.00873
158 | AGGTGACC | 0.046
159 | ATTACGTA | 0.49
160 | ATCGACCA | -0.228
161 | GAAATGAA | 0.237
162 | CGTATGAA | 0.319
163 | GACGCCGC | 0.271
164 | CGACCTAA | 0.11
165 | CGATGCAA | -0.0639
166 | ACTTAACT | 0.0697
167 | CGTCAACA | 0.407
168 | ATACGGCC | 0.138
169 | GTACATCA | 0.275
170 | CAGCTGCC | -0.146
171 | GTTATGTA | 0.165
172 | CTTTAGAA | 0.0739
173 | TAATATCA | 0.319
174 | AAGTGACC | -0.131
175 | CACGCCGC | 0.0528

Row | Sequence | PBM E-score
176 | CGGTCGTA | -0.304
177 | GATGTCAA | 0.245
178 | AAGAAAGT | 0.153
179 | ACGCGAGG | 0.0628
180 | GAATGACA | 0.259
181 | ATATTTAA | 0.355
182 | CGGGTTCA | -0.134
183 | AGCCAGTC | -0.244
184 | CATCAAGG | -0.0962
185 | CCGTAAGG | -0.113
186 | TATCGTGA | 0.0604
187 | AACGTAAC | 0.329
188 | CCGTCGGA | -0.114
189 | ACGTAAGG | 0.347
190 | GGCGTAAC | -0.0656
191 | ATGACAGG | 0.0675
192 | AAATCATC | 0.175
193 | AGGTCACT | -0.0496
194 | AAATCATA | 0.275
195 | ACCCCTTG | -0.33
196 | ACGACAGA | -0.00441
197 | CTTCATAA | 0.182
198 | ACGTAATG | 0.476
199 | CCAAGGAG | -0.0523
200 | AAGAGTGT | 0.0413

Row | Sequence | PBM E-score
201 | GCGAAAAA | 0.197
202 | CGACGGCG | 0.257
203 | ACTTGCGC | -0.0133
204 | ACATTAAA | 0.198
205 | AGTGCGGC | 0.173
206 | ACACCACG | -0.0337
207 | GATGACGA | 0.463
208 | AACGTACA | 0.0856
209 | ATCATCCA | 0.0994
210 | ATTACACC | 0.089
211 | AATCCATA | 0.0862
212 | ATATATAA | 0.324
213 | CTCACGTC | 0.14
214 | AATTGCGT | 0.315
215 | CCGTCACA | 0.139
216 | CCAAGGCC | -0.19
217 | AAAGGCCA | -0.109
218 | CTCCGATA | -0.203
219 | GGATATCA | -0.0151
